Experimental data from PubChem BioAssay (EPA / NIEHS).
Active and inactive are the calls of the source. How the source made its calls: active means hit-call score of the fitted dose curve at least 0.9, where 1 is the maximum; inactive means score below 0.9.

The compounds below were run on growth arrest and DNA damage 45 (GADD45G), GADD45G (gene 10912) (assay: LTEA_HepaRG_GADD45G: Life Technologies and Expression Analysis (LTEA) Assay for growth arrest and DNA damage 45 (GADD45G) using HepaRG (AID 2283499)). Settings: mRNA level, 48 h; actives raise or lower the signal.
Experimental: LTEA_HepaRG is a cell based, multiplexed-readout assay that uses HepaRG, a human liver cell line, with measurements taken at 48 hours after chemical dosing on a 96-well plate.LTEA_HepaRG_GADD45G is one of 102 assay component(s) measured in the LTEA HepaRG cell culture assay. It is a marker of Cell proliferation, survival, death.Data from the assay component LTEA_HepaRG_GADD45G was analyzed into 1 endpoint. This assay endpoint, LTEA_HepaRG_GADD45G, was analyzed with bidirectional fitting relative to DMSO as the negative control and baseline of activity. Using a type of inducible reporter, measures of mRNA induction for gain or loss-of-signal activity can be used to understand regulation of transcription factor activity. To generalize the intended target to other relatable targets, this assay endpoint is annotated to the mutagenicity response intended target family, where the subfamily is Cell proliferation, survival, death.
A total of 1060 chemcials from the ToxCast library were tested in eight-point concentration-response experiments. Cell culture and cytotoxicity assays were conducted at Thermo Fisher Scientific's Custom Services facility (Madison, WI). A single lot of human HepaRG cells (Thermo Fisher Scientific, Frederick, MD) was used for the cell culture experiments. 96-well format collagen type I coated plates of human HepaRG cells were prepared using established methods. Briefly, cryopreserved HepaRG cells were thawed, plated at a density of approximately 100,000 cells/well in HepaRG Thaw, Plate, and General Purpose media (HPRG770, Thermo Fisher Scientific), and incubated for 48 hours. 0.5% DMSO was selected as vehicle control to balance the requisite need of DMSO in HepaRG cultures to maintain differentiation (for example, baseline metabolism, proportions of hepatocytes vs. cholangiocytes), while enabling further hepatic receptor pathway activation (for example, PXR and CAR) in response to chemical exposure. 48 hours after plating, the culture medium was replaced with HepaRG Serum-Free Incudtion Media. Cells were exposed to each test chemical in duplicate and maintained in CO2 incubators for another 48 hours. Chemical plates were thawed to room temperature and 200x concentrations of treatment groups were prepared. 8-point conentration-reponse curves were made with the highest exposure at 100 uM, followed by half-log dilutions, all in 0.5% DMSO. Each test plate contained variouse controls, induction positive controls (1mM phenobarbital), cytotoxicity positive controls ([…] aflatoxin B1), vehicle controls (0.5% DMSO), and total lysis controls (0.5% DMSO). Cell morphology images were taken using an Essen IncuCyte FLR automated microscope, with six 96-well plates imaged in about 24 minutes. Images were captured and exported and JPEG files. Spent culture media was transfered to black-well plates for the LDH assay, and remaining media was sorted at -80 C for later use. Cells were treated with RLT buffer and frozen until shipped for gene expression analysis. Total RNA was isolated from the cell suspension in 75 uL of Buffer RLT (Qiagen, Germantown, MD 20874) by Quintiles/Expression Analysis (Durham, NC) using a custom isolation procedure. Total RNA from each plate well was transferred to a preamplification plate. Fluidigm's 96.96 Dynamic ArrayTM (Fluidigm, Amsterdam, the Netherlands) technology was used for gene expression analyses by quantitative reverse transcription polymerase chain reaction (qRT-PCR, performed by Quintiles/Expression Analysis, Durham, NC)89. Standard TaqManTM Assays (Applied Biosystems/ThermoFisher Scientific, Foster City, CA) were used to assess the expression of 93 genes selected based on their selectivity and sensitivity to important hepatic receptors known to be modulated by environmental chemicals; importance in human hepatocyte functionality; and hepatotoxicity. […]
With `Cc1cccc(N)c1` the outcome was “inactive”.
In the case of `CCCCN(CCCC)SN(C)C(=O)Oc1cccc2c1OC(C)(C)C2`, the outcome is reported as “inactive”.
With `CN(C)C(=O)Cl` the outcome was “inactive”.
In the case of `c1cc2c3c(cccc3c1)CC2`, the outcome is reported as “inactive”.
`c1nc[nH]n1` was tested, and the outcome was “inactive”.
In the case of `CC(Cl)(Cl)C(=O)O`, the outcome is reported as “inactive”.
`Cc1ccc(N)cc1N` was tested, and the outcome was “inactive”.
`O=C(O)C(Cl)Cl` was tested, and the outcome was “inactive”.
With `[N-]=[N+]=[N-]` the AC50 was 78.1 µM (active).
For `CSC(C)(C)C=NO`, the outcome was “inactive”.
For `ClC1=C(Cl)C2(Cl)C3C(Cl)C(Cl)CC3C1(Cl)C2(Cl)Cl` (stereo not given), the outcome was “inactive”.
For `COCCOCCO`, the outcome was “inactive”.
`Cc1ccc([N+](=O)[O-])cc1C` was tested, and the outcome was “inactive”.
With `CCOP(=S)(Oc1ccc([N+](=O)[O-])cc1)c1ccccc1` (stereo not given) the AC50 was 65.7 µM (active).
With `O=P1(N(CCCl)CCCl)NCCCO1` (stereo not given) the outcome was “inactive”.
`CCOC(=O)c1ccccc1C(=O)OCC` was tested, and the outcome was “inactive”.
With `ClC(Cl)(Cl)c1ccccc1` the outcome was “inactive”.
For `O=C(O)C1C(C(=O)O)C2(Cl)C(Cl)=C(Cl)C1(Cl)C2(Cl)Cl` (stereo not given), the outcome was “inactive”.
With `O=[N+]([O-])c1ccccc1` the outcome was “inactive”.
With `c1ccc(OP(Oc2ccccc2)Oc2ccccc2)cc1` the outcome was “inactive”.
In the case of `CCOc1ccc(C(C)(C)COCc2cccc(Oc3ccccc3)c2)cc1`, the outcome is reported as “inactive”.
`OCC1CO1` (stereo not given) was tested, and the outcome was “inactive”.
With `Nc1cc2c3c(c1)C(c1ccccc1)=N[C@@H](NC(=O)c1cccnc1)C(=O)N3CC2` the outcome was “inactive”.
`O=P(Oc1ccccc1)(Oc1ccccc1)Oc1ccccc1` was tested, and the AC50 was 50 µM (active).
In the case of `CCC(C)(C)c1ccc(O)cc1`, the outcome is reported as “inactive”.
For `CC(Cc1ccc(OCC(=O)O)cc1)NCC(O)c1csc(C(F)(F)F)n1` (stereo not given), the outcome was “inactive”.
`CCCCCCCc1ccc(O)cc1` was tested, and the outcome was “inactive”.
In the case of `CCCCc1ccccc1`, the outcome is reported as “inactive”.
For `O=[N+]([O-])c1ccc(Cl)c(Cl)c1`, the outcome was “inactive”.
`CCN(CC)c1ccccc1` was tested, and the outcome was “inactive”.
With `Nc1ccc2ccccc2c1` the outcome was “inactive”.
For `CCCCN(CCCC)N=O`, the outcome was “inactive”.
In the case of `CCC1(c2ccccc2)C(=O)N=C(O)NC1=O` (stereo not given), the outcome is reported as “inactive”.
`CCNc1nc(Cl)nc(NC(C)(C)C)n1` was tested, and the outcome was “inactive”.
`Cc1ccc(O)cc1C` was tested, and the outcome was “inactive”.
`CCOS(=O)(=O)OCC` was tested, and the outcome was “inactive”.
In the case of `CCOP(=S)(OCC)SCSCC`, the outcome is reported as “inactive”.
For `CC(C)(C)OOC(C)(C)C`, the outcome was “inactive”.
In the case of `c1ccc2c(c1)Nc1ccccc1S2`, the outcome is reported as “inactive”.
In the case of `CCCN(CCC)c1c([N+](=O)[O-])cc(C(C)C)cc1[N+](=O)[O-]`, the outcome is reported as “inactive”.
